From PubChem BioAssay
The list is not random: actives were taken first. Their share in the collection is about 13%.
Lmaj promast: Leishmania major promastigote growth inhibition, primary screen; Leishmania major promastigotes, resazurin fluorescence viability; inhibition, % at 10 µM; actives 9% (n = 200,000); AID 1063, 2008; in the data active = inhibition above about 50%;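 note: promastigotes grown with compound for 44 hours at 28 °C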
CHOP inhibitor: inhibitors of CHOP promoter induction, primary screen, cell-based, unfolded protein response, luciferase reporter. inhibition, % at 10 µM. AID 2732, 2010. actives 3.8% (n = 220,000). CHO-K1 CHOP-promoter luciferase, tunicamycin-induced, 15-18 h;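 active = compounds that reduced the stress-induced luciferase reporter signal by more than about 70% of percent inhibition, limit read from the data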;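 note: 0% = tunicamycin plus vehicle and 100% = wells without tunicamycin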
WT yeast gro inh: growth inhibition of WT strain, primary screen, mitochondrial fusion inhibitor project, WT and mutant strains, chemical genetic | actives 2.1% (n = 190,000) | AID 1362, 2008 | inhibition, % at 10 µM | mitochondrial fusion phenotypic screen; in the data active = inhibition above about 58%; tested in S. cerevisiae
RAM network inh: inhibitors of the yeast RAM network, primary screen, dse1pr::URA3 reporter, 5-FOA selection; S. cerevisiae dse1pr::URA3 reporter, 5-FOA growth OD615, 2 d; analog-sensitive cbk1-as2 kinase mutant strain; inhibition, % at 50 µM; actives 1.8% (n = 190,000); AID 868, 2007;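 active = inhibition above a set limit, 3 SD over mean compound inhibition, cut at about 8.4% in these data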;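 note: 0% = DMSO-only wells with no growth and 100% = 10 µM 1-NA-PP1 full growth; inhibition rescues growth on 5-FOA so higher OD means more RAM inhibition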
Lmaj promast 1uM: Leishmania major promastigote growth inhibition, confirmation, 1 µM repeat of primary hits. shares compounds with Lmaj promast. L. major promastigote growth, resazurin fluorescence, 48 h. inhibition, % at 1 µM. actives 13% (n = 1,100);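 active = inhibition above about 50% in both repeat tests, limit read from the data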
An asterisk follows results filed as active; · = no result given.

SMILES	Lmaj promast	CHOP inhibitor	WT yeast gro inh	RAM network inh	Lmaj promast 1uM
O=C(O)c1ccc(COc2ccc(CO)cc2Cl)cc1	-10	4	23	2	·
CCCNCc1cc(OC)c(OCC(=O)Nc2ccccc2)cc1Br	46	18	-15	1	·
Cc1ccc(S(=O)(=O)c2ccc(NN)cc2)cc1	97*	61	28	1	-10
CCN(CC)CC(=O)Nc1cc(N(C)C)nc2ccccc12	·	-6	·	·	·
COc1ccc(NC2=Nc3cccc4cccc2c34)cc1	74*	-5	13	1	27
O=Cc1ccc(Oc2cc(-c3ccccc3)nc(-c3ccccc3)n2)cc1	57*	14	-24	6	-14
COc1ccccc1CO/N=C/c1cccn1-c1nccc(N(C)C)c1C#N	71*	18	-39	0	-13
CCc1c(C)sc(NC(=O)c2ccco2)c1C(=O)N1CCCCC1	53*	18	14	-1	-5
O=S(=O)(CCN(CCS(=O)(=O)C(F)(F)F)CC1CCCO1)C(F)(F)F (stereo unspecified)	100*	0	-5	4	8
Cc1ccc(-c2cc[n+](Cc3ccccc3)cc2)cc1	92*	14	10	1	3
OC(COCC1COc2ccccc2O1)CN1CCN(c2ccccc2F)CC1 (stereo unspecified)	65*	-11	5	3	-10
Cc1ccc(-n2[nH]c(C)c(C=Nc3ccc(S(=O)(=O)Nc4nccs4)cc3)c2=O)cc1	-4	-18	19	3	·
Cc1cc(C)c(C(=O)Cn2nc(C(=O)O)c3ccccc3c2=O)cc1C	·	-11	·	·	·
COc1cc2[nH]c3c(N4CCN(c5ccccn5)CC4)ncnc3c2cc1OC	100*	41	7	2	-29
Cc1cc(C)c(C#N)c(SCC(=O)c2ccccc2)n1	100*	16	-1	2	40
Cc1cccc(COCC(CC(C)C)N2CCN(C(=O)c3ccc(C(C)(C)C)cc3)CCC2=O)c1 (stereo unspecified)	58*	71*	84*	2	-8
Cc1ccc(C)c(S(=O)(=O)NCCOC(=O)Nc2sc(=S)n(C)c2C)c1	88*	15	24	0	-13
C=CCN1CC2(c3ccccc3)CN(CC=C)CC(c3ccccc3)(C1)C2=O	0	2	10	1	·
O=C(CN1CCc2ccccc21)NC(=O)NC1CCCCC1	·	32	·	·	·
Cc1ccccc1-c1cc2c(nn1)-c1ccccc1C2=O	93*	13	55	3	-13
CCCC(=O)Nc1nc2ccc(OCC)cc2s1	15	9	11	1	·
CN(C)CCCN1c2ccccc2CCc2ccc(Cl)cc21	99*	29	62*	-1	20
CNC(=S)N(CCc1c(C)[nH]c2ccc(OC)cc12)Cc1cccnc1	33	35	-7	2	·
CC(C)(C)c1ccc(C(=O)NCCCN2CCN(CCCNC(=O)c3ccc(C(C)(C)C)cc3)CC2)cc1	100*	59	25	4	-8
Cc1ccc(/C=C(\C#N)c2nn(-c3ccccc3)c(N)c2C#N)cc1	65*	-9	-3	1	-6
SMILES	Lmaj promast	CHOP inhibitor	WT yeast gro inh	RAM network inh	Lmaj promast 1uM
Cc1cccc(C2CC3(CC(C)(C)NC(=S)N3)Oc3cc(O)ccc32)c1 (stereo unspecified)	22	17	-4	2	·
C=CCN1C(=O)C(CC(=O)O)SC1=Nc1ccc(C(=O)O)cc1 (stereo unspecified)	-2	-10	-22	0	·
CCN(CC)S(=O)(=O)c1cc(NC(=O)C(C)N2CCN(c3ccccn3)CC2)ccc1C (stereo unspecified)	11	23	-19	0	·
COCCCNC(=O)c1cc(C(=O)c2ccccc2Br)c[nH]1	-1	53	-4	0	·
CCN(CC)CCn1c2ccccc2c2cnc(N)c(C#N)c21	100*	41	8	3	3
CNCCCN1c2ccccc2CCc2ccccc21	82*	10	-1	1	-1
CSc1nnc(-c2cc(-c3ccc(C)cc3)nc3ccccc23)o1	64*	25	1	3	-9
CNC(=O)/C=C1\NC(C)(C)Cc2c1ccc1ccccc21	54*	37	16	-1	5
CCOC(=O)c1cc(-c2ccccc2)sc1NC(=O)C(C)OC(=O)c1cccnc1Cl (stereo unspecified)	0	11	-9	6	·
CSc1cccc(NC(=O)CN(C2CCCCC2)S(C)(=O)=O)c1	15	31	2	1	·
CCOc1ccc(C(=O)Nc2c3c(nn2-c2cccc(Cl)c2)CS(=O)C3)cc1 (stereo unspecified)	100*	18	3	-1	11
Cc1cccc(C)c1-n1nnnc1S(=O)(=O)Cc1ccccc1Cl	77*	-11	26	6	-20
C=CC[n+]1c(-c2ccc(OC)c(OC)c2)csc1NNC(=O)Nc1ccccc1	100*	57	2	3	47
CCOc1cccc(-c2nnc3sc(COc4ccccc4)nn23)c1	-6	43	3	3	·
Cc1ccc(C2N3CC4([N+](=O)[O-])CN2CC([N+](=O)[O-])(C3)C4(C)C)cc1 (stereo unspecified)	65*	-12	24	3	3
Cc1cc(NC(=O)CN2C(=O)NC(C)(c3ccc(OC(F)F)cc3)C2=O)no1 (stereo unspecified)	1	15	-2	1	·
CCCCCCC1CC(CSC(=N)N)OC1=O (stereo unspecified)	100*	-1	-10	0	3
O=C(CSc1nc(O)cc(=O)[nH]1)N1c2ccccc2CCc2ccccc21	·	4	·	·	·
CCn1ccnc1CN(C)C(=O)CCc1nnc(CCCc2ccccc2)o1	-6	19	-8	1	·
COc1cc2c(cc1NC(=S)NC(=O)c1c(OC)cccc1OC)oc1ccccc12	88*	-16	3	7	46
Cc1cc(NC(=O)CN2C(=O)S/C(=C\c3ccccc3)C2=O)no1	-5	8	-10	2	·
N/N=C(\c1ccccc1)C12CN3CN(CN(C3)C1)C2	52*	-19	-9	1	-14
O=c1c(Cl)c(N2CCN(S(=O)(=O)c3ccccc3)CC2)cnn1-c1ccccc1	-2	20	-11	5	·
Cc1ccc2cc(C)c(Sc3nnnn3-c3ccccc3)nc2c1	60*	18	9	2	-18
C[C@@H](NCCc1ccc(O)cc1)[C@@H](O)c1ccc(O)cc1	·	-7	·	·	·
Cc1ccc(/C=C\c2nccc3c2[nH]c2ccccc23)cc1	68*	18	59	7	21
Cc1cc(-n2c(C)cc(C(=S)N3CCOCC3)c2C)ccc1Br	57*	45	35	-1	-9
CCC[n+]1c(C)sc2c3c(ccc21)CCCC3	100*	26	39	1	35
CC1(C)Cc2ccccc2-c2nnc(-c3ccc4ccccc4n3)n21	62*	21	5	0	57*
